MazEF act = MazEF (E. coli) toxin RNase activation. AID 504720. activation, % at 20 µM. FAM/BHQ RNA-DNA oligo cleavage fluorescence, 5 h. hit rate 0.32% among 350,000. P0AE70; in the data active = activation above about 50%
Target sequence (P0AE70 whole entry, looked up): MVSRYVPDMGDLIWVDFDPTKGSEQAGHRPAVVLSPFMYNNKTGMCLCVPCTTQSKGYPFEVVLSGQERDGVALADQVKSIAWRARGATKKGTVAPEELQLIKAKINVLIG
3CLpro inhibitor = SARS-CoV 3CLpro protease inhibition; P0C6X7; recombinant SARS-CoV 3CLpro, quenched FRET peptide cleavage; inhibition, % at 6 µM; hit rate 0.14% among 290,000; AID 1706; in the data active = inhibition above about 12%
ugtP null kill = kills S. aureus RN4220 lacking UgtP; growth inhibition, % (test concentration not listed); S. aureus RN4220 ugtP deletion, OD600 growth, 16 h; hit rate 0.54% among 330,000; in the data active = growth inhibition above about 68%
RN4220 kill = kills Staphylococcus aureus RN4220; S. aureus RN4220 growth, OD600, 16 h; inhibition, % (concentration not given with the values); hit rate 0.33% among 330,000; AID 1259311; in the data active = inhibition above about 85%
Mtb betalactam = beta-lactam sensitization of Mtb H37Rv | inhibition, % at 25 µM | M. tuberculosis H37Rv growth with meropenem, percent inhibition | AID 434955 | hit rate 0.27% among 330,000; call rule not given here;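 also: growth measured after seven days incubation then overnight dye step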
CCHF vOTU inh-1 = blocks the CCHF virus ovarian tumor domain protease | inhibition, % at 11.5 µM | hit rate 0.55% among 370,000 | AID 651958 | CCHFV vOTU protease, Pep-AMC fluorescence
CCHF vOTU inh-2 = CCHFV vOTU protease inhibition, confirmation. Recombinant CCHFV vOTU, Pep-AMC fluorescence. hit rate 17% among 1,900. inhibition, % at 11.5 µM. shares compounds with CCHF vOTU inh-1
Of the large screens only hits and unclear results are named; the others gave an inactive call (follow-up assays come after a bar, where shown); ! = not confirmed by another sample. Rows were chosen to be rich in hits. Some 1.3% of all compounds tested hit in one or more screens of this group. Rule as the data show it, unless noted: active = inhibition above about 30%; inactive = the rest.

COc1ccc2c(c1)C1C(CO2)C(c2ccccc2)[C@]2(C)C(=O)NCC(=O)N12 (some centres not stated)	none (no result: MazEF act, 3CLpro inhibitor, Mtb betalactam, CCHF vOTU inh-1)
O=C(NN=Cc1cccnc1)C1CCCN(S(=O)(=O)c2ccccc2)C1 (configuration not stated)	none (no result: MazEF act, 3CLpro inhibitor, Mtb betalactam, CCHF vOTU inh-1)
O=C(NCCCn1ccnc1)c1noc2c1CCCC2	none
O=C(O)Cn1c2c(c3ccccc31)CCCC2	CCHF vOTU inh-1 30 (no result: ugtP null kill, RN4220 kill) | CCHF vOTU inh-2 inactive
CCc1ccc(S(=O)(=O)/N=C2\C=C(Nc3cccc(C(=O)O)c3)C(=O)c3ccccc32)cc1	CCHF vOTU inh-1 136.9 (no result: ugtP null kill, RN4220 kill) | CCHF vOTU inh-2 114.8
COC(=O)c1ccccc1NC(=S)NC(=O)c1ccccc1C	none
CN1N=C(N)c2cn(C3OC(COP(=O)(O)O)C(O)C3O)c3ncnc1c23 (configuration not stated)	CCHF vOTU inh-1 32 (no result: 3CLpro inhibitor, ugtP null kill, RN4220 kill, Mtb betalactam) | CCHF vOTU inh-2 inactive
CCc1ccc(C2CC=C(C(=O)O)C(c3ccc(F)cc3)N2S(=O)(=O)c2ccc(C)cc2)cc1 (configuration not stated)	none (no result: MazEF act, 3CLpro inhibitor, Mtb betalactam, CCHF vOTU inh-1)
CCOc1ccc(-n2c(O)c(C=Nc3ccc(N(CC)CC)cc3)c(=O)[nH]c2=O)cc1	none
Cc1ccc(S(=O)(=O)/N=C2\C=C(NS(=O)(=O)c3ccccc3)C(=O)c3ccccc32)cc1	CCHF vOTU inh-1 51.3 (no result: 3CLpro inhibitor, ugtP null kill, RN4220 kill, Mtb betalactam) | CCHF vOTU inh-2 inactive
Cc1cc(C(=O)NC(c2ccccc2)[C@@]2(C)CC2C(C)C(=O)Nc2ccc3ccccc3c2)n(C)n1 (some centres not stated)	none (no result: MazEF act, 3CLpro inhibitor, Mtb betalactam, CCHF vOTU inh-1)
Cc1ccc2c(c1)c(=O)c1c3n2CCN(C(=O)CCl)C3CC1 (configuration not stated)	CCHF vOTU inh-1 51 | CCHF vOTU inh-2 inactive
O=C(NC(c1ccc(F)cc1)c1ccc2ccccc2n1)C1CCN(CCOc2ccc(F)cc2)CC1 (configuration not stated)	CCHF vOTU inh-1 31.7 (no result: MazEF act, 3CLpro inhibitor, ugtP null kill, RN4220 kill, Mtb betalactam) | CCHF vOTU inh-2 inactive
NC(=S)N/N=C/c1ccc(/C=N/NC(N)=S)cc1	CCHF vOTU inh-1 36 (no result: ugtP null kill, RN4220 kill, Mtb betalactam) | CCHF vOTU inh-2 inactive
Nc1nc(-c2ccccc2)c(-c2ccccc2)s1	none
CCOC(=O)C1(CCCc2ccccc2)CCN(C(=O)Cc2nonc2C)CC1	CCHF vOTU inh-1 31 | CCHF vOTU inh-2 inactive
COc1ccc(S(=O)(=O)Nc2cc(Sc3ncn[nH]3)c(O)c3ccccc23)cc1	CCHF vOTU inh-1 107 (no result: MazEF act, ugtP null kill, RN4220 kill, Mtb betalactam) | CCHF vOTU inh-2 99
O=C(Nc1ccc(O)c2c(=O)cc(-c3ccccc3Cl)oc12)c1ccccc1Cl	none
COCCN(C(=O)CSc1nn(-c2ccc(F)cc2)c(=S)s1)c1c(N)n(CC(C)C)c(=O)[nH]c1=O	none (no result: 3CLpro inhibitor)
COC(=O)c1cc(NC(=O)c2cccc(C(F)(F)F)c2)c(=O)oc1CC=NOCc1cccc(Cl)c1Cl	none (no result: MazEF act, 3CLpro inhibitor, Mtb betalactam, CCHF vOTU inh-1)
COc1ccc(O)c(C(c2c(C)[nH][nH]c2=O)c2c(C)[nH][nH]c2=O)c1	CCHF vOTU inh-1 84.2 (no result: ugtP null kill, RN4220 kill) | CCHF vOTU inh-2 inactive
CC[C@@]12C(=O)N(c3ccccc3)C(=O)N1C(c1ccc(OC)cc1)C1C(=O)N(C(C)(C)C)C(=O)C12 (some centres not stated)	none (no result: MazEF act, 3CLpro inhibitor, Mtb betalactam, CCHF vOTU inh-1)
CC(=O)c1cccc(N(CC(=O)NC2CCCC2)C(=O)CNC(=O)c2cccs2)c1	CCHF vOTU inh-1 36 | CCHF vOTU inh-2 inactive
O=C(O)c1ccc(NC2=C/C(=N/S(=O)(=O)c3cccs3)c3ccccc3C2=O)cc1	CCHF vOTU inh-1 110.1 (no result: 3CLpro inhibitor, ugtP null kill, RN4220 kill, Mtb betalactam) | CCHF vOTU inh-2 104.8
C/C(C=NN1CCN(Cc2ccc(C)cc2)CC1)=C/c1ccccc1	none (no result: MazEF act, 3CLpro inhibitor, Mtb betalactam, CCHF vOTU inh-1)
Cn1cncc1C#Cc1ccc2cc(C(C)(C)O)oc(=O)c2c1	none (no result: 3CLpro inhibitor)
CCN(CC)c1ccc(N=Cc2c(O)n(-c3ccccc3)c(=O)[nH]c2=O)cc1	CCHF vOTU inh-1 30.3 | CCHF vOTU inh-2 inactive
Cc1cc(=O)c2c(o1)C(=O)c1occc1C2=O	CCHF vOTU inh-1 106 (no result: 3CLpro inhibitor, ugtP null kill, RN4220 kill, Mtb betalactam) | CCHF vOTU inh-2 48
CC1(C(=O)Nc2cccc(OC(F)(F)F)c2)Cc2c(-c3ccc4c(c3)OCO4)ccnc2O1 (configuration not stated)	CCHF vOTU inh-1 31 (no result: MazEF act, 3CLpro inhibitor, ugtP null kill, RN4220 kill, Mtb betalactam) | CCHF vOTU inh-2 inactive
S=C(Nc1ccc(Cl)cc1)Nc1cccc2cnccc12	CCHF vOTU inh-1 58 | CCHF vOTU inh-2 89
CCCCCCn1cc(C(=O)O)c(=O)c2cc(F)c(N3CCN(C)CC3)cc21	none (no result: CCHF vOTU inh-1)
CN(C)S(=O)(=O)c1cccc(NC(=S)Nc2cccc3cnccc23)c1	CCHF vOTU inh-1 40 (no result: Mtb betalactam) | CCHF vOTU inh-2 89
CCOC(=O)c1c(N=CC2=C(O)CCCC2=O)sc2c1CCCC2	none (no result: MazEF act, 3CLpro inhibitor, Mtb betalactam, CCHF vOTU inh-1)
O=c1[nH]ncc(N/N=C\c2cccs2)c1Cl	CCHF vOTU inh-1 30.0 (no result: ugtP null kill, RN4220 kill) | CCHF vOTU inh-2 inactive
